PubChem BioAssay (NCI)
This is part of a sample that, as a whole, favours compounds with a hit. Of some 83,000 tested, about 20% had one in any assay.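 48-hour exposure, single concentration, 96-well plates; percent growth endpoint where 0 means no net growth. Active: below 10.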 Unmarked numbers belong to inactive results. Calls of active or inactive are those of the source.

System: HL-60(TB) leukemia
Assay: NCI-60 one-dose screen, 48 h (100 = growth as untreated, 0 = no growth, -100 = all killed)
Conditions: 10 µM unless noted

SMILES	growth
COc1ccc2c(c1)CC[C@@H]1[C@@H]2CC[C@]2(C)[C@@H](O)C(=O)C[C@@H]12	108%
Cc1c(Cl)cccc1NC(=O)c1sc2nc3c(cc2c1N)CN(Cc1ccccc1)CC3	-22.9% (active)
O=C(Nc1cccc(C(=O)N2CCc3ccc(Cl)cc32)c1)c1ccco1	1.39% (active)
CCN(CCO)CCNc1ccc(C)c2sc3cc(OC)ccc3c(=O)c12	67.5%
CCN(CC)c1ccc(C2=NN(C(C)=O)C(c3cc(OC)c(OC)c(OC)c3)C2)cc1 (configuration not stated)	-42% (active)
C=C(C)[C@@H]1CC[C@]2(C(=O)OCCOCCOCC[P+](c3ccccc3)(c3ccccc3)c3ccccc3)CC[C@]3(C)[C@H](CC[C@@H]4[C@@]5(C)CC[C@H](OC(=O)C(Cl)Cl)C(C)(C)[C@@H]5CC[C@]43C)[C@@H]12	-47.8% (active)
O=Cc1ncc(-c2ccc(C(F)(F)F)cc2)c(NC2CCCCCC2)n1	-50.6% [100 µM] (active)
COc1ccc2c(c1)OC(N)=C(C#N)C2c1ccc(F)c(F)c1 (configuration not stated)	-18.4% (active)
CC(=O)O[C@@H]1C2CCC3C(CC[C@@]4(C)C3CC[C@@H]4C(C)N(C)C)[C@@]2(C)CC[C@@H]1NC(=O)C=C(C)C (some centres not stated)	-58.8% (active)
COc1ccc2c(c1)O/C(=C/c1ccc(OCC(=O)Nc3ccc(S(N)(=O)=O)cc3)cc1)C2=O	89.5%
CC(=O)C1C(=O)C(=O)N(c2cccc([N+](=O)[O-])c2)C1=O (configuration not stated)	103%
O=[N+]([O-])c1ccc(N/N=C\c2ccc(O)cc2O)nc1	0.875% (active)
CCOC(=O)CSc1nc2sc3c(c2c(=O)n1-c1ccc([N+](=O)[O-])cc1)CCCCC3	88.4%
O=c1c2cc(F)ccc2sc2c(N3CCNCC3)nc3ccccc3c12	-52% (active)
Cc1nc2oc3ccccc3c(=O)c2cc1C(=O)NCc1ccccc1	69.5%
COc1c(C(=O)Nc2ccc(C)c(Br)c2)ccc2ccccc12	91.2%

SMILES	growth
CCCCOc1ccc(NC(=O)n2nc(NC(C)=O)c3cc(NC(C)=O)ccc32)cc1	72.9%
CNc1ncc(-c2ccc(C(F)(F)F)cc2)c(NC2CCCCCC2)n1	57%
NC(=S)NS(=O)(=O)c1ccc(N)cc1	94.5%
FC(F)(F)c1ccc(-c2nc(-c3nc4cc(Cl)c(Cl)cc4[nH]3)c3ccccn23)cc1	104%
CCn1cc(-c2cc(-c3ccc(Cl)cc3)nc(N)n2)c(-c2ccc(Br)cc2)n1	77.7%
CCCCC(CCc1ccc([N+](=O)[O-])cc1)(C(C)=O)C(=O)OCC (configuration not stated)	93%
CC(=O)N1N=C(c2ccc3c(c2)OCO3)CC1c1c(C)nn(-c2ccccc2)c1N(C)Cc1ccccc1 (configuration not stated)	85.6%
O=C1/C(=C/c2ccc(Cl)cc2)CN(C(=O)C(Cl)Cl)C/C1=C\c1ccc(Cl)cc1	-19.3% (active)
Cc1ncc(C#N)c(N)n1	109%
COc1ccc(C/C(C)=C(/c2ccc(OCCN3CCCCCC3)cc2)c2ccc(OC(=O)NCc3ccccc3)cc2)cc1	45%
COC(=O)CNc1nc(N(C)O)nc(N(C)O)n1	-7.42% (active)
COc1ccc(/C=c2\sc3n(c2=O)NC2C(N=3)N(C)C(=O)N2C)cc1 (configuration not stated)	98.4%
N#CCc1cccc2ccccc12	90.6%
Cc1ccc(Sc2sc(-c3ccccc3)nc2[P+](c2ccccc2)(c2ccccc2)c2ccccc2)cc1	-40.5% (active)
Cc1ccc2[nH]c3nc4cccnc4c(C)c3c2c1	83.5%
CN1C(=O)CCC(N2C(=O)c3cccc(NCCOCCOCCNC(=O)c4cc5c(o4)C(=O)c4ccccc4C5=O)c3C2=O)C1=O (configuration not stated)	0.337% (active)
